# Results reported in PubChem BioAssay (NCATS).
# Values joined by “and” are separate entries in the source; they are usually repeats but may differ in a detail not shown here. Equal values may be shown once. Inconclusive results are not listed. More than one record can exist for a structure, and the calls need not agree. Values without a mark were called inactive. Active and inactive are the calls of the source. Calls come from the whole dose curve; as a rule, active = well fitted inhibition curve with a large enough effect; inconclusive = small, poorly fitted or top-dose-only effect; inactive = flat fitted curve, though single readings scatter.
# Tested on: HEK293
# Experiment: Cytotoxic Profiling of Annotated Libraries Using Quantitative High-Throughput Screening (AID 1296008); note: nearly all actives have a fitted effect of over 60% in size
# Settings: Five cell lines viability, CellTiter-Glo ATP luminescence, 48-72 h; max response: stronger effect = lower value
# From the text: Cell-based phenotypic screening is a commonly used approach to discover biological pathways, novel drug targets, chemical probes and high-quality hit-to-lead molecules. Many hits identified from high-throughput screening campaign are ruled out through a series of follow-up potency, selectivity/specificity, and cytotoxicity assays. Prioritization of molecules with little or no cytotoxicity for a more in-depth downstream evaluation influence the future direction of projects, so cytotoxicity profiling of the screening libraries at early stage is essential for increasing the likelihood of candidate success. […] For the annotated library, we also examined the primary targets and mechanistic pathways regularly associated with cell death. To our knowledge, this is the first study to use high-throughput screening to profile large libraries for cytotoxicity assessment in both normal and cancer cell lines. In summary, the results generated here constitutes a valuable resource for the scientific community and provides insight on identifying cytotoxic compounds with particular mechanisms of action, and prioritizing compounds with suitable cytotoxicity profile for further evaluation.
# A pintool (Kalypsys) was used to transfer 23 nL of compound solution to the 1536-well assay plates. After 48 or 72 hr incubation at 37 degree Celsius, 5% CO2 and 95% humidity, 2.5 uL of CellTiter-Glo (Promega) was dispensed into each well using a dispenser (Aspect Automation, St. Paul, MN) with solenoid valves (Lee Valves, Westbrook CT). Plates were left at room temperature for 10 min before imaging the ATP-coupled luminescence using a ViewLux microplate imager (PerkinElmer, Waltham, MA).
# % is set by controls: 0 for no effect and ±100 for the full control effect; potency is the fitted concentration of half-maximal effect.
SMILES,max response,outcome,Potency
O=C(O)c1ccc2[nH]cc(CCCCN3CC=C(c4ccccc4)CC3)c2c1,-0.718%,–,–
Cc1cccc(C)c1NC(=O)CN1CCCC1=O,2.15%,inactive,–
Clc1cccc(N2CCNCC2)c1,1.3%,–,–
O=C(NC(O)C(Cl)(Cl)Cl)NC(O)C(Cl)(Cl)Cl (stereo not given),0.365%,–,–
COc1ccc(Cc2nccc3cc(OC)c(OC)cc23)cc1OC,–,–,8.41 µM (active)
Cc1cc(SCc2sc(-c3ccc(C(F)(F)F)c(F)c3)nc2C)ccc1OCC(=O)O,-0.859%,inactive,–
Oc1cc(Cl)ccc1Oc1ccc(Cl)cc1Cl,–,–,22.1 µM (active)
Cc1ccc(-c2nc3ccc(C)cn3c2CC(=O)N(C)C)cc1,-21.2%,–,–
C[C@@H]1[C@@H](C(=O)C[C@H]2O[C@@H]3O[C@]4(C)CC[C@@H]5[C@H](C)CC[C@@H]([C@H]2C)[C@@]35OO4)O[C@@H]2O[C@]3(C)CC[C@H]4[C@H](C)CC[C@@H]1[C@@]24OO3,–,–,0.332 µM (active)
Cc1ccc2c(c1)C1CN(C)CCC1N2 (stereo not given),1.62%,–,–
CN(C)CCc1ccc(O)cc1,4.35%,inactive,–
CCCN1CCC[C@@H]2Cc3[nH]ncc3C[C@H]21,-0.855%,–,–
CN(C)[C@@H]1C(=O)C(C(N)=O)=C(O)[C@@]2(O)C(=O)C3=C(O)c4c(O)cccc4[C@@](C)(O)[C@H]3C[C@@H]12,-12.7%,–,–
CC[C@@H](CO)NC(=O)[C@@H]1C=C2c3cccc4[nH]cc(c34)C[C@H]2N(C)C1,-3.34%,–,–
c1ccc2c(c1)OCC(C1=NCCN1)O2 (stereo not given),–,–,18.8 µM (active)
CCCC(C)(COC(N)=O)COC(=O)NC(C)C (stereo not given),0.0303%,inactive,–

SMILES,max response,outcome,Potency
COc1ccc(C(CN(C)C)C2(O)CCCCC2)cc1 (stereo not given),1.04%,inactive,–
Cc1cccc(C)c1NC1=NCCCS1,-6.53%,–,–
CC(C)(C)NCC(O)c1cc(Cl)c(N)c(Cl)c1 (stereo not given),-10.9%,–,–
CC(C)NCC(O)c1ccccc1Cl (stereo not given),–,inactive,–
N#CC(C#N)=Cc1ccc(O)c(O)c1,-18.8%,–,–
CN1CCN(C(=O)O[C@H]2c3nccnc3C(=O)N2c2ccc(Cl)cn2)CC1,3.04%,inactive,–
C[C@@H]1O[C@@H](O[C@H]2C[C@@H](O)[C@]3(CO)[C@H]4[C@H](O)C[C@]5(C)[C@@H](C6=CC(=O)OC6)CC[C@]5(O)[C@@H]4CC[C@]3(O)C2)[C@H](O)[C@H](O)[C@H]1O,–,–,46.9 nM (active) and 94.4 nM (active) and 70.9 nM (active)
CC(=O)Nc1cc([As](=O)(O)O)ccc1O,2.5%,–,–
CC[N+](CC)(CC)CC,-5.65%,–,–
NCC1(CC(=O)O)CCCCC1,4.46%,inactive,–
CCOC(=O)C1(c2ccccc2)CCN(CCC(C#N)(c2ccccc2)c2ccccc2)CC1,–,–,7.5 µM (active)
Oc1cccc2cccnc12,-0.236%,–,13.7 µM (active)
NCCc1cc(O)c(O)cc1O,–,inactive,–
CCN(C(C)=O)c1cccc(-c2ccnc3c(C#N)cnn23)c1,–,inactive,–
COc1ccccc1N1CCNCC1,–,inactive,–
Clc1ccc(CCC(Cn2ccnc2)Sc2c(Cl)cccc2Cl)cc1 (stereo not given),–,–,26.4 µM (active)
